# Measured values published in PubChem BioAssay (EPA / NIEHS).
# Activity calls are given as the source filed them. The calls were made as follows: active = hit-call score of the fitted dose curve at least 0.9, where 1 is the maximum; inactive = score below 0.9.
# Experiment: APR_HepG2_MicrotubuleCSK_24hr: Apredica 24-hour HepG2 Assay for Microtubule CSK Stabilty (AID 2282909)
# Settings: HepG2 microtubule cytoskeleton imaging, actives raise or lower the signal
# Description: APR_HepG2_24hr is a cell-based, multiplexed-readout assay that uses HepG2, a human liver cell line, with measurements taken at 24 hours after chemical dosing in a 384-well plate.APR_HepG2_MicrotubuleCSK_24hr is one of 10 assay component(s) measured or calculated from the APR_HepG2_24hr assay. It is designed to make measurements of protein conformation, a form of conformation reporter, as detected with fluorescence intensity signals by HCS Fluorescent Imaging technology.Data from the assay component APR_HepG2_MicrotubuleCSK_24hr was analyzed into 1 assay endpoint. This assay endpoint, APR_HepG2_MicrotubuleCSK_24hr, was analyzed with bidirectional fitting relative to DMSO as the negative control and baseline of activity. Using a type of conformation reporter, measures of protein for gain or loss-of-signal activity can be used to understand the signaling at the cellular-level. Furthermore, this assay endpoint can be referred to as a primary readout, because this assay has produced multiple assay endpoints where this one serves a signaling function. To generalize the intended target to other relatable targets, this assay endpoint is annotated to the cell morphology intended target family, where the subfamily is cell conformation.
# Cells were treated with dimethyl sulfoxide (DMSO) as a solvent control at a final concentration of 0.5% v/v or with compounds in DMSO with a resulting final DMSO concentration of 0.5% v/v. Compound treatment was done at concentrations of 0.39, 0.78, 1.56, 3.12, 6.24, 12.5, 25, 50, 100, and 200 uM in duplicate on each plate. Cells were treated with compounds for 1, 24, or 72 hr. Carbonyl […] m-chloro-phenylhydrazone (CCCP) and taxol were used as positive controls for mitochondrial function and cytoskeletal stability, respectively; DMSO served as the negative control for this experiment. Cells were fixed by the direct addition of 50 uL formaldehyde in Hank's Balanced Salt Solution (HBSS) to a final concentration of 3.7%. After incubation in the fixation medium for 30 min at room temperature (293-298 K), cells were rinsed twice with HBSS and treated with cell permeabilization buffer (16 uL of 0.5% Triton X-100) for 10 min at room temperature (293-298 K) before labeling. For mitochondrial membrane potential and mitochondrial measurements, pre-fixed cells were incubated with 50 uL of MitoTracker Red CMXRos (Invitrogen) at a concentration of 250 nM for 30 min before fixation. In the remaining cases, post-fixed cells were labeled by incubation with a multiplexed mixture of primary antibodies in HBSS for 60 min at room temperature (293-298 K) to detect immunoreactivity of c-Jun (1:500), phospho-histone H3 (1:100), phospho-histone H2A.x (1:200), p53 (1:400), alpha-tubulin (1:200) and Hoechst 33342 (2 ug/mL). Cells were labeled for multiplexed imaging on two separate plates: a) Hoechst 33342, MitoTracker Red, phospho-histone H3, and alpha-tubulin, and b) Hoechst 33342, phospho-histone H2A.x, and c-Jun. A final rinse with HBSS (50 uL) was performed before analysis. The primary and secondary antibodies for the proteins were phospho-histone H3 (rabbit anti-phospho-histone H3 and FITC-donkey anti-rabbit IgG), phospho-histone H2A.x (mouse anti-phospho-histone H2A.x and FITC-donkey anti-mouse IgG), c-Jun (rabbit anti-phospho-c-Jun and Cy3-donkey anti-rabbit IgG), p53 (sheep anti-p53 and Cy5-donkey anti-sheep IgG), alpha-tubulin (mouse anti-alpha-tubulin and Cy5-donkey anti-mouse IgG). These antibodies are available as the CellCiphr HepG2 assay kit (Millipore).Digital images of each well were captured using a Cellomics ArrayScan VTI (Thermo Scientific Cellomics) (0.8 NA objective, 0.63x optical coupler, and XF-93 filter set) at 20x magnification. The images were acquired using the autofocus feature of the ArrayScan instrument, which entails the following steps. First, the camera focuses on channel 1 (Hoechst 33342), where nuclei are identified. Second, a Z offset of 1 um is used for capturing mitochondria (MitoTracker Red). […]
Structure (SMILES),outcome,AC50
COCCOCCOCCOC,inactive,
O=c1[nH]c2ccc(S(=O)CCN3CCC(Cc4ccc(F)cc4)CC3)cc2o1 (stereo not given),inactive,
Clc1nc(Cl)c(Cl)c(Cl)c1Cl,inactive,
CCCCCCc1ccc(O)cc1O,inactive,
CCOCCOCCOCCO,inactive,
Cc1ccc(O)cc1,inactive,
O=C(O)CC(O)C(=O)O (stereo not given),inactive,
O=C(O)c1cccc(N(Cc2cccnc2)c2ccc(OC(F)F)c(OC(F)F)c2)c1,inactive,
CC(C)CCCCCCOC(=O)c1ccc(C(=O)OCCCCCCC(C)C)c(C(=O)OCCCCCCC(C)C)c1,inactive,
CNCc1ccc(NC(=O)c2c[nH]c3c2C(=O)CCC3)cc1,inactive,
Cn1cnc([N+](=O)[O-])c1Sc1ncnc2nc[nH]c12,inactive,
CC(C)CCO,inactive,
Fc1ccccc1[C@@H](F)COC1CCC(Nc2ncnc3[nH]ncc23)CC1 (stereo not given in full),,78.4 µM (active)
CC(C)CCCCCCCOC(=O)CCCCC(=O)OCCCCCCCC(C)C,inactive,
Cc1[nH]cnc1C[C@H]1CCc2c(C)c3ccccc3n2C1=O,inactive,
C1N2CN3CN1CN(C2)C3,inactive,
CCCCCCCCO,inactive,
CCCCC(CC)COC(=O)CCCCCCCCC(=O)OCC(CC)CCCC (stereo not given),,128 µM (active)
CC(C)(O)c1coc(S(=O)(=O)NC(=O)Nc2c3c(cc4c2CCC4)CCC3)c1,inactive,
Cn1c(=O)c2c(ncn2C)n(C)c1=O,inactive,

Structure (SMILES),outcome,AC50
CC[C@H]1CC[C@H](NCc2cc3c(cc2OC)[C@H]2C[C@H]2C(=O)N3C)[C@H](c2ccccc2)N1,inactive,
O=C(OC[C@H]1O[C@@H](OC(=O)c2cc(O)c(O)c(OC(=O)c3cc(O)c(O)c(O)c3)c2)[C@H](OC(=O)c2cc(O)c(O)c(OC(=O)c3cc(O)c(O)c(O)c3)c2)[C@@H](OC(=O)c2cc(O)c(O)c(OC(=O)c3cc(O)c(O)c(O)c3)c2)[C@@H]1OC(=O)c1cc(O)c(O)c(OC(=O)c2cc(O)c(O)c(O)c2)c1)c1cc(O)c(O)c(OC(=O)c2cc(O)c(O)c(O)c2)c1,inactive,
COC(=O)CC(=O)OC,inactive,
CCCCCCCCCCCCc1ccccc1,inactive,
O=C(NS(=O)(=O)/C=C/c1ccccc1)c1ccc(F)cc1Cl,inactive,
COc1cccc(-c2ccc(/C=C\CN3CCCCCC3)cc2Cl)c1,inactive,
COC(=O)c1ccccc1O,inactive,
CCOCCO,inactive,
Cc1ccc(C)c(O)c1,inactive,
CCCCC(CC)COC(=O)c1ccc(C(=O)OCC(CC)CCCC)cc1 (stereo not given),inactive,
CC(C)CC(C)(O)C#CC(C)(O)CC(C)C (stereo not given),inactive,
CC1=CC(=O)CC(C)(C)C1,inactive,
C1=CCCC=CCCC=CCC1,inactive,
COCCOc1cc2cc(C(=O)NC3CCN(C(C)C)CC3)n(CC(=O)Nc3ccc(Cl)cn3)c2cn1,inactive,
CCNc1ccccc1,inactive,
CCOc1cccc(-n2cc(C(=O)N3CCN(c4cc(C(=O)O)c5ccccc5c4)CC3)nc2-c2ccc(C)cc2)c1,,101 µM (active)
CC(C)=CCCC(C)CCO (stereo not given),inactive,
CCN(C(=O)c1cc(C)cc(OC[C@H](C)Nc2ccncc2)c1)C(C)C,inactive,
CCOC(=O)c1ccc(C2CCC(NC[C@H](O)COc3ccc(O)c(NS(C)(=O)=O)c3)CC2)cc1 (stereo not given in full),,90.2 µM (active)
CC(=O)OC[C@H]1O[C@@](COC(C)=O)(O[C@H]2O[C@H](COC(C)=O)[C@@H](OC(C)=O)[C@H](OC(C)=O)[C@H]2OC(C)=O)[C@@H](OC(C)=O)[C@@H]1OC(C)=O,inactive,
